Inconclusive results are not listed. The source made the active and inactive calls. Calls follow the shape of the dose curve; as a rule, active = well fitted curve in the direction sought with a large enough effect; inconclusive = small, poorly fitted or top-dose-only effect, or another doubt; inactive = no such curve, though single readings can be large; an effect the other way counts as inactive or inconclusive.
Experiments:
[1] = target: Cytochrome P450 2C9 (Homo sapiens) (UniProt P11712); assay: qHTS Assay for Inhibitors and Substrates of Cytochrome P450 2C9 (AID 883); also: nearly all actives have a fitted effect of over 60% in size
In short: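 A luminogenic readout tracked human CYP2C9 (10nM) converting deoxyluciferin (100uM, at KM) in 25mM KPO4 during 60 min at 37C with regenerated NADPH. Values normalized to 57uM sulphaphenazole as complete inhibition.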

[2] = target: Cytochrome P450 2C19 (Homo sapiens) (UniProt P33261); assay: qHTS Assay for Inhibitors and Substrates of Cytochrome P450 2C19 (AID 899); also: nearly all actives have a fitted effect of over 60% in size
In short: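 NADPH-dependent conversion of Luciferin-H EGE (10uM, at KM) by 5nM enzyme in 50mM KPO4, 60 min at 37C following 10 min compound preincubation. Stopped with luciferin detection buffer; luminescence read after 20 min.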

[3] = Cellular Toxicity (caspase-3) HepG2 (AID 654);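 also: cells exposed to compound for 16 hours before reading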
In short: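 HepG2 cells (1500/well) were treated 16 h at 37 °C in complete medium, then caspase 3/7 activity was read by Caspase-Glo luminescence. Data were normalized to DMSO and 100 uM tamoxifen; AC50 came from Hill-equation fits of qHTS concentration-response.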

[4] = Cellular Toxicity (caspase-3) Jurkat (AID 655);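 also: cells exposed to compound for 16 h at 37 °C before reading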
In short: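 Caspase 3/7 activation is scored as increased luminescence in Jurkat cells cultured with compound for 16 hours in complete medium. AC50 values come from Hill fits of qHTS concentration-response data normalized to DMSO and 100 uM tamoxifen controls.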

[5] = Cellular Toxicity (caspase-3) HUV-EC-C (AID 656)
In short: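 Read-out: luminescence proportional to caspase 3/7 activity, measured 20 min after adding Caspase-Glo 3/7 reagent. Cells (HUV-EC-C) had received compound for 16 hr at 37°C. Increases relative to DMSO and 100 uM tamoxifen gave concentration-response AC50 values.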

[6] = Cellular Toxicity (caspase-3) BJ (AID 658)
In short: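 Luminescent aminoluciferin-substrate cleavage reports caspase 3/7 activity in normal human BJ fibroblasts after 16 hr compound exposure at 37 °C. Normalized to DMSO (basal) and 10 uM staurosporine (100%); AC50 from Hill fit of concentration-response.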

[7] = Cellular Toxicity (caspase-3) MRC-5 (AID 659)
In short: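 Luminescence from caspase-cleaved aminoluciferin substrate (Caspase-Glo 3/7, 1 hr RT) reports caspase 3/7 activity in MRC-5 lung fibroblasts after 16 hr compound exposure. Normalized to DMSO basal and 10 uM staurosporine as 100%; AC50 from Hill fits.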

[8] = Cellular Toxicity (caspase-3) Mesangial (AID 660);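 also: cells exposed to compound for 16 h before the caspase read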
In short: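 Human renal glomerular mesangial cells, 1000/well, 5 h at 37 C before 16 h compound treatment. Caspase-Glo 3/7 luminescence after 20 min; normalized to DMSO and 100 uM tamoxifen, AC50 from Hill fit.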

[9] = Cellular Toxicity (caspase-3) SK-N-SH (AID 661)
In short: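 Human SK-N-SH neuroblastoma cells, 1500/well, were exposed to compounds for 16 hours at 37 °C. Caspase-Glo 3/7 luminescence was normalized to DMSO (basal) and 10 uM staurosporine (100%), and AC50 came from a Hill fit.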

[10] = Cellular Toxicity (caspase-3) H-4-II-E (AID 663);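 also: cells exposed to compound for 16 hr before readout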
In short: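 Luminescence from caspase-cleaved aminoluciferin substrate, read 20 min after reagent addition, reports caspase 3/7 activation in rat H-4-II-E cells after 16 hr compound exposure. Normalized to DMSO (basal) and 100 uM tamoxifen (100%); AC50 from Hill fits.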

[11] = Cellular Toxicity (caspase-3) Hek293 (AID 664);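 also: cells exposed to compound for 16 h at 37 °C before readout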
In short: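 HEK293 cells in complete medium treated 16 h at 37 °C, then Caspase-Glo 3/7 luminescence read after 20 min at room temperature. Normalized to DMSO and 100 uM tamoxifen; AC50 from Hill fit of concentration-response.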

[12] = Cellular Toxicity (caspase-3) N2a (AID 665);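 also: compound exposure lasted 16 h at 37 °C before readout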
In short: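 Mouse N2a neuroblastoma cells, 1500 per well, treated 16 h at 37 °C in complete medium; caspase-3/7 activity by Caspase-Glo luminescence after 1 h. Normalized to DMSO and 10 uM staurosporine; AC50 from Hill fits.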

[13] = Cellular Toxicity (caspase-3) NIH 3T3 (AID 666)
In short: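 Mouse NIH 3T3 fibroblasts (1000/well) treated 16 h at 37 C; caspase-3/7 activity measured by Caspase-Glo 3/7 luminescence after 20 min. Normalized to DMSO and 100 uM tamoxifen; AC50 from Hill fits.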

[14] = Confirmation and Secondary Assay for Modulators of Hemoglobin Beta Chain Splicing at IVS2 654 locus (AID 910);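 also: per-well total GFP intensity by laser scanning cytometry after 2-day treatment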
In short: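 HeLa cells stably carrying EGFP interrupted by mutant beta-globin IVS2-654 intron (CMV-driven) were treated with compound for 2 days at 37C; corrected splicing was scored as total peak GFP intensity per well (488 nm excitation, 500-520 nm emission).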

[15] = target: Cytochrome P450 3A4 (Homo sapiens) (UniProt P08684); assay: qHTS Assay for Inhibitors and Substrates of Cytochrome P450 3A4 (AID 884); also: series mostly up to about 57 µM; nearly all actives have a fitted effect of over 50% in size
In short: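 20 nM human CYP3A4 with 25 uM Luciferin-PPXE (at KM) in 200 mM KPO4, preincubated 10 min with compound; NADPH regeneration started a 60 min RT reaction. Luciferin detected by luminescence, normalized to 57 uM ketoconazole as full inhibition.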

[16] = target: Guanine nucleotide-binding protein G(i) subunit alpha-1 (Homo sapiens) (UniProt P63096); assay: qHTS Assay for Inhibitors of RGS12 GoLoco Motif Activity (Green Fluorophore) (AID 879);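 also: negative values mean loss of peptide binding seen as reduced polarization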
In short: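 Fluorescence polarization assay: 50 nM Gαi1 with 10 nM FITC-labeled RGS12 GoLoco peptide in 10 mM Tris pH 7.5, 150 mM NaCl, 0.1 mM GDP, 0.05% NP40, 10 min at room temperature with compound.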

[17] = qHTS Assay for Identification of Small Molecule Agonists for Thrombopoietin (TPO) Signaling Pathway (AID 917)
In short: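 We measured Glycoprotein IIb promoter–luciferase output in IL-3-starved Ba/F3 murine cells expressing the human TPO receptor after 24 hrs at 37 C with compounds and 26 pM TPO.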

[18] = target: Cytochrome P450 3A4 (Homo sapiens) (UniProt P08684); assay: qHTS Assay for Activators of Cytochrome P450 3A4 (AID 885); also: nearly all actives have a fitted effect of over 65% in size
In short: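 20nM CYP3A4 + 25uM Luciferin-PPXE (=KM), 200mM KPO4; cpd 10 min RT; NADPH regen, 60 min RT; stop w/ detection buffer, 20 min; luminescence. Normalized to 57 uM ketoconazole.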

Measured: Potency

Sequence of Cytochrome P450 3A4 (Homo sapiens) (P08684 whole entry, looked up): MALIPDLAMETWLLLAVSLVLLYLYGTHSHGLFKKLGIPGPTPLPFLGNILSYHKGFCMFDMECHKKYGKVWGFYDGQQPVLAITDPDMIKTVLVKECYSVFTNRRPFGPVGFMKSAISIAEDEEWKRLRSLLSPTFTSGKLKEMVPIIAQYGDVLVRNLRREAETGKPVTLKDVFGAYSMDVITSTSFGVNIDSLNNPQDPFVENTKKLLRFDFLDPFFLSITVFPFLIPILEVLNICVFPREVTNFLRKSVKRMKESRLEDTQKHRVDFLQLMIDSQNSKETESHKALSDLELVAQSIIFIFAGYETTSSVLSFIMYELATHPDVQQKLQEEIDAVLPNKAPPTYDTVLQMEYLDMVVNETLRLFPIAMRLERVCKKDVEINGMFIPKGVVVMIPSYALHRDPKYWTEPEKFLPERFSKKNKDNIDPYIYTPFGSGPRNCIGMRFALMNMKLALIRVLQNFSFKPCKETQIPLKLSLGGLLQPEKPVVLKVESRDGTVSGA
Sequence of Guanine nucleotide-binding protein G(i) subunit alpha-1 (Homo sapiens) (P63096 whole entry, looked up): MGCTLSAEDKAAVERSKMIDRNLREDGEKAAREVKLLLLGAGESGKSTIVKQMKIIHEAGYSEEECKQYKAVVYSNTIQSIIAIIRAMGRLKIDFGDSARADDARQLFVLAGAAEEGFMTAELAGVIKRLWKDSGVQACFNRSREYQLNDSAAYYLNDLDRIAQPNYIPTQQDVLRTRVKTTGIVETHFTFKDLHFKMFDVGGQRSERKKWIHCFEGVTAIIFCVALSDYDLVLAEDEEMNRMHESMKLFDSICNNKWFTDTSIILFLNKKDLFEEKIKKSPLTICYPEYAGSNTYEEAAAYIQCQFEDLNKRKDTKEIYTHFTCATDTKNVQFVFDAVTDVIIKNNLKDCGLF
Sequence of Cytochrome P450 2C19 (Homo sapiens) (P33261 whole entry, looked up): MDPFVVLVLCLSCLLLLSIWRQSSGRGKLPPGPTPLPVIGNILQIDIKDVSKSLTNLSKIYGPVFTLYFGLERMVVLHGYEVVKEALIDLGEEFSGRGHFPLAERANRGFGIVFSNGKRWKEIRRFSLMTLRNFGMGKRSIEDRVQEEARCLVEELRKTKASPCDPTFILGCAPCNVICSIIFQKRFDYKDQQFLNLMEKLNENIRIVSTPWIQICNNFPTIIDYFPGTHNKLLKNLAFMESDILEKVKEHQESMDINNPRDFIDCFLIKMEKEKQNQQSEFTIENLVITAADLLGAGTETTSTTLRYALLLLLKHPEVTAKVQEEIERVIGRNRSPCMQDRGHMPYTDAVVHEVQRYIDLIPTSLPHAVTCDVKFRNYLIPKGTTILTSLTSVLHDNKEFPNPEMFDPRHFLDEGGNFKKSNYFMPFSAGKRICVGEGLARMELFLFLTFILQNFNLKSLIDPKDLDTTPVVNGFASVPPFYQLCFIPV
Sequence of Cytochrome P450 2C9 (Homo sapiens) (P11712 whole entry, looked up): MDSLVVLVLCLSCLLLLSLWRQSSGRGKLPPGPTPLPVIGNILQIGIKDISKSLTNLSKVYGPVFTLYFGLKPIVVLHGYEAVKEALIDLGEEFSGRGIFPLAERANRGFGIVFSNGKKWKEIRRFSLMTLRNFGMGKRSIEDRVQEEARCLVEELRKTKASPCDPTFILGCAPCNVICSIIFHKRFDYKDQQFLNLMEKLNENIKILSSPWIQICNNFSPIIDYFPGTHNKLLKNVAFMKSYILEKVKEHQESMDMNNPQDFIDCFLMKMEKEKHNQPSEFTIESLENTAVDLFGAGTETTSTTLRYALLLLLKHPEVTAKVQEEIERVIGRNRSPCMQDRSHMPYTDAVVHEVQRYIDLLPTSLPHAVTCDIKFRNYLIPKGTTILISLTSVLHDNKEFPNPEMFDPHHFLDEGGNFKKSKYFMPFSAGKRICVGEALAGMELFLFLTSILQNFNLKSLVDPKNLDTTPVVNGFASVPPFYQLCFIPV

C[C@@H]1CCC[C@H](C)N1
inactive: [1] | [2]

CCN(CC)C(=O)c1cccc(C)c1
inactive: [3] | [4] | [5] | [6] | [7] | [8] | [9] | [10] | [11] | [12] | [13] | [14]

CCCCCC(N)=O
inactive: [3] | [4] | [5] | [6] | [7] | [8] | [9] | [10] | [11] | [12] | [13] | [15]

CN1C(C)(C)CCCC1(C)C
inactive: [16] | [14] | [17]

Cc1cc(NC(=O)C2=C(O)c3ccccc3S(=O)(=O)N2C)no1
inactive: [15] | [14]

CCCCCCCC(=O)OCC(COC(=O)CCCCCCC)OC(=O)CCCCCCC
inactive: [3] | [4] | [5] | [6] | [7] | [8] | [9] | [10] | [11] | [12] | [13] | [15]

Cc1c(NC(C)C)c(=O)n(-c2ccccc2)n1C
inactive: [15] | [14]

NC(=O)CC[C@@H](N)C(=O)O
inactive: [16] | [17]

NC(=O)c1ccc([N+](=O)[O-])cc1Cl
inactive: [15] | [14]

O=C(O)c1ccccc1C(=O)Nc1ccc(S(=O)(=O)Nc2nccs2)cc1
inactive: [15] | [18] | [14]

NC(N)=NS(=O)(=O)c1ccc(N)cc1
inactive: [15] | [14]

CC(=O)Nc1ccccc1
inactive: [3] | [4] | [5] | [6] | [7] | [8] | [9] | [10] | [11] | [12] | [13] | [15] | [14]

Nc1ccc(S(=O)(=O)c2ccc(N)cc2)cc1
inactive: [3] | [4] | [5] | [6] | [7] | [8] | [9] | [10] | [11] | [12] | [13] | [14]

Cc1c(N(C)C)c(=O)n(-c2ccccc2)n1C
inactive: [3] | [4] | [5] | [6] | [7] | [8] | [9] | [10] | [11] | [12] | [13] | [15]

COc1ccc(O)cc1
inactive: [3] | [4] | [5] | [6] | [7] | [8] | [9] | [10] | [11] | [12] | [13] | [15]

O=C(c1ccccc1)C(O)c1ccccc1 (stereo unspecified)
inactive: [3] | [4] | [5] | [6] | [7] | [8] | [9] | [10] | [11] | [12] | [13] | [15]

CCCCOC(=O)c1ccc(N)cc1
inactive: [3] | [4] | [5] | [6] | [7] | [8] | [9] | [10] | [11] | [12] | [13] | [14]

O=C1c2cccc(O)c2C(=O)c2c(O)cccc21
inactive: [3] | [4] | [5] | [6] | [7] | [8] | [9] | [10] | [11] | [12] | [13] | [15] | [14]

FC(F)(F)C(Cl)Br (stereo unspecified)
inactive: [3] | [4] | [5] | [6] | [7] | [8] | [9] | [10] | [11] | [12] | [13] | [15]

CC1CCc2cc(F)cc3c(=O)c(C(=O)O)cn1c23 (stereo unspecified)
inactive: [15] | [14]

Cc1cccc(C(=O)O)c1O
inactive: [15] | [14]

From PubChem BioAssay (NCATS)
